Only some compounds are listed: those with a hit (about 2% of all), similar ones and a draw of the others.
ARNT TACC3 PPI: disruptors of human ARNT/TACC3 interaction | 390,000 compounds, 0.66% hits | Q9Y6A5 | inhibition, % at 9.99 µM | AID 623870 | AlphaScreen His-ARNT PAS-B/GST-TACC3 binding, luminescence; TACC3 fragment carries E629A point mutation;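 active = mean inhibition of replicates at least 50% and at least half of replicates each reaching 50%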;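 also: 0% = complete ARNT plus TACC3 wells and 100% = ARNT alone without TACC3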
DAGLB inh: diacylglycerol lipase beta (human) inhibition | HEK293T DAGLB membrane lysate, EnzChek fluorogenic substrate | inhibition, % at 5.17 µM | 340,000 compounds, 0.059% hits; in the data active = inhibition above about 34%;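 also: 0% = enzyme with vehicle and 100% = wells lacking enzyme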
sPLA2-III inh: Blocks human group III sPLA2 activity | AID 743126 | 370,000 compounds, 0.56% hits | QFRET BODIPY PC-A2 liposome hydrolysis, fluorescence | inhibition, % at 12.2 µM;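 active = inhibition above mean plus 3 SD of compounds lying within the high and low control bounds, cut at about 19% in these data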;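 also: 0% = median of test compound wells and 100% = no enzyme DMSO wells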
Neddylation inh: inhibitors of human cullin neddylation; P61081+Q13564; 360,000 compounds, 0.58% hits; TR-FRET cullin neddylation, biochemical; inhibition, % at 25 µM; in the data active = inhibition above about 36%
Target sequence (P61081 whole entry, looked up): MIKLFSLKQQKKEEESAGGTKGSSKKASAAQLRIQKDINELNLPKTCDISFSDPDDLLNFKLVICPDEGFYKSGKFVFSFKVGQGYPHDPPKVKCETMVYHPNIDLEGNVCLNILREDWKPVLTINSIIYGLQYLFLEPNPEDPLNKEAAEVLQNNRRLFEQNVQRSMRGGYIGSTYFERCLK
Target sequence (Q13564 whole entry, looked up): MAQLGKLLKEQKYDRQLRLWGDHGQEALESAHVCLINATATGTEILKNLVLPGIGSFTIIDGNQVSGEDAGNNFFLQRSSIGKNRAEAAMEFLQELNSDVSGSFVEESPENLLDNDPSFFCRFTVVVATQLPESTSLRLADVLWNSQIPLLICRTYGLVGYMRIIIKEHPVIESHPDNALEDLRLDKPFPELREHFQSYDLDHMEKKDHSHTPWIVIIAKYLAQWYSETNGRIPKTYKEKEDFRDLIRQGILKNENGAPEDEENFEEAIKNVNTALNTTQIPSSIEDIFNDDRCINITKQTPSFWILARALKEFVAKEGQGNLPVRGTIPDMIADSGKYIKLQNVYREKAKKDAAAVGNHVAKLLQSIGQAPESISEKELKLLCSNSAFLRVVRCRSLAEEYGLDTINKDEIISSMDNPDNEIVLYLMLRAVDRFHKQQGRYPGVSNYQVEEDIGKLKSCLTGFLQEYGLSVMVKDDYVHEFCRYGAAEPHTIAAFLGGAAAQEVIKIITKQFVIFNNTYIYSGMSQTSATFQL
NadD block: inhibitors of Staphylococcus aureus NadD; inhibition, % at 20 µM; 360,000 compounds, 0.78% hits; purified NadD enzyme, colorimetric absorbance read-out; in the data active = inhibition above about 26%
NadD inh conf: NadD (S. aureus) inhibition, single concentration confirmation. shares compounds with NadD block. purified S. aureus NadD, colorimetric enzyme assay. inhibition, % at 20 µM. 2,000 compounds, 13% hits. AID 624309; in the data active = inhibition mostly above about 42%, no sharp cut-off; inactive = mostly below about 42%
* = called active by the depositor; x = no result shown.

SMILES | ARNT TACC3 PPI | DAGLB inh | sPLA2-III inh | Neddylation inh | NadD block | NadD inh conf
Cc1noc(C)c1NC(=O)N(C)C[C@@H]1OCCCC[C@H](C)Oc2ccc(N(C)C)cc2C(=O)N([C@H](C)CO)C[C@H]1C | 4.0 | x | x | x | x | x
CC1(C)Cc2c(C#N)c(NCc3ccco3)nc(-c3ccco3)c2CO1 | 1.4 | 0.3 | -1.7 | 31.2 | -3.7 | x
Cc1cc(=O)oc(C)c1C(=O)Nc1cccc2ccccc12 | -1.3 | 0.8 | 1.4 | -7.6 | 7.4 | x
O=C(N/N=C/c1ccccc1)C(O)c1ccccc1 (configuration not stated) | 4.2 | -2.4 | 0.9 | 3.0 | 1.3 | x
Cc1noc(/C=C/c2ccco2)c1S(=O)(=O)N1CCC(C(=O)N2c3ccccc3CC2C)CC1 (configuration not stated) | 0.6 | -17.8 | -2.2 | 12.6 | 38.5* | 6.0
CCC(=O)Nc1ccc2c(c1)C(=O)N(C)C[C@@H](OC)[C@@H](C)CN(C(=O)c1cnccn1)[C@@H](C)CO2 | -13.6 | x | x | x | x | x
CC(=O)Nc1nnc(-c2ccco2)o1 | 8.7 | -0.8 | 5.8 | 8.8 | -4.1 | x
COc1ccccc1-c1cc2nc(-c3ccccc3)cc(N3CCN(C(=O)c4ccoc4)CC3)n2n1 | x | -0.3 | 3.5 | -4.0 | 46.6* | 31.9
COc1ccc(Cl)cc1C(=O)NNC(=S)NC(=O)c1cc(-c2ccc(Cl)cc2)nc2ccccc12 | 2.6 | -0.8 | 5.6 | 6.6 | 71.9* | 17.9
COc1ccccc1-c1cc2nc(-c3ccccc3)cc(N3CCN(C(=O)c4ccco4)CC3)n2n1 | x | -3.3 | -4.3 | -116.6 | 41.4* | 31.4
COC(=O)/C(=C\C=C\c1ccccc1)NC(=O)c1ccccc1 | 5.6 | -2.5 | 5.4 | -18.7 | 0.5 | x
COc1cc(NCCCCCCN)c2ncccc2c1OC | 51.5* | -1.1 | -0.9 | -34.5 | 51.2* | 22.5
N#CC1=C(N)OC2=C(C(=O)CC(c3ccco3)C2)C1c1ccc(OCc2c(F)cccc2Cl)cc1 (configuration not stated) | 1.2 | 5.5 | -8.8 | -21.5 | 33.6* | 19.8
COc1ccc(S(=O)(=O)Nc2ccc3c(c2)C(=O)N([C@@H](C)CO)C[C@H](C)[C@H](CN(C)C(=O)c2ccccc2)OCCCC[C@H](C)O3)cc1 | 0.7 | x | x | x | x | x
COc1cc2nc(N(CCCN(C)C)C(=O)c3ccc(S(=O)(=O)N4CCc5ccccc54)cc3)sc2cc1OC | 20.4 | 2.5 | -21.7 | -0.3 | 33.7* | 20.8
Cn1cnnc1SCc1ccc(-c2ccc(Br)cc2)o1 | -4.3 | 2.9 | -5.0 | -3.2 | 40.8* | 13.4
COC(=O)C[C@H]1CC[C@@H]2[C@@H](COc3ccc(NC(=O)Nc4ccc(C)cc4)cc3C(=O)N2C)O1 | -7.7 | x | x | x | x | x
COCCNC(=O)C[C@@H]1CC[C@H]2[C@@H](COC[C@@H](O)CN2S(=O)(=O)c2ccccc2C)O1 | -0.9 | x | x | x | x | x
COc1ccc(S(=O)(=O)NCc2cccnc2)cc1NC(=O)c1ccccc1C | -2.8 | 13.0 | 3.0 | -14.2 | 83.1* | 37.6
Cc1ccc(-c2cc(C(=O)NC3CCCC3)no2)cc1 | -7.3 | -1.4 | -3.6 | 4.9 | 3.1 | x
CC[N+](CC)(CC)CCCCOc1ccc2c(c1)C(=O)c1cc(OCCCC[N+](CC)(CC)CC)ccc1-2 | -2.2 | -4.4 | 3.8 | -46.4 | 31.5* | 14.5
COc1cccc(-c2nc(N3CCN(c4ccccc4)CC3)c3ccccc3n2)c1O | 2.0 | -7.0 | 4.2 | 5.2 | 30.9* | 8.4
COc1ccc(CNC(=O)C(c2ccco2)N(C(=O)c2snc(C(N)=O)c2N)c2cccc(OC)c2)cc1 (configuration not stated) | x | -0.7 | -5.1 | 22.7 | 5.4 | x
CS(=O)(=O)Nc1ccc2c(c1)[C@H]1C[C@H](CC(=O)NCC(F)(F)F)O[C@H](CO)[C@H]1O2 | -8.3 | x | x | x | x | x
CCCCC(=O)Nc1nc(C)c(-c2csc(Nc3cc(Cl)ccc3OC)n2)s1 | -3.0 | 3.9 | 5.0 | 5.3 | 33.6* | 28.5
CC(=O)N1[C@H](C(=O)NC2Cc3ccccc3C2)[C@@H](CO)[C@@H]2Cn3c(ccc(-c4ccncc4)c3=O)[C@@H]21 | -11.0 | x | x | x | x | x
COc1ccc(N(CC(=O)N/N=C/c2ccc(-c3ccc([N+](=O)[O-])cc3)o2)S(=O)(=O)c2ccc(C)cc2)cc1 | -4.2 | 1.5 | 4.1 | 16.1 | 42.2* | 4.7
O=C(NCc1ccco1)C12CN(Cc3ccccc3)CC1C(c1cccc([N+](=O)[O-])c1)=NO2 (configuration not stated) | x | -0.3 | -3.6 | -47.3 | 36.4* | 11.6
